Bioassay records as filed in PubChem.
Most compounds without a hit are left out; they make up all but 19% or so of the library.
DT40 TDP1 no CPT: qHTS for Inhibitors of human tyrosyl-DNA phosphodiesterase 1 (TDP1): qHTS in cells in absence of CPT; DT40 Tdp1-/- hTDP1 cells, no CPT, ATP luminescence, 48 h; Potency, µM (doses to about 46.2 µM), for inactives: top-dose activity change, negative = growth inhibition, usual class: inhibitors; 420,000 tested, 15% active; further: potency means the concentration at half of the fitted maximal effect; nearly all actives have a fitted effect of over 55% in size
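Chicken DT40 Tdp1-/- cells complemented with human TDP1, screened without camptothecin (DMSO vehicle only), 400 cells/well. Compounds pin-transferred, cells incubated at 37 °C for at least 48 hr. Growth read as ATP-dependent luminescence (CellTiter-Glo, 30 min at RT).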
HT1080 IDH1KD tx: toxicity to HT-1080 IDH1 knockdown cells (counter line); HT-1080 IDH1 knockdown viability, ATP luminescence, 48 h; Potency, µM (top dose mostly 46.1 µM), for the others: at the top dose activity, negative = toxicity, usual class: cytotoxic; 360,000 tested, 2% active; AID 686971;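 further: potency means the concentration at half of the fitted maximal effect; 0% = DMSO wells and -100% = cell-free medium wells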
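Viability of IDH1-knockdown HT-1080 fibrosarcoma cells was assessed by CellTiter-Glo after 48 h at 37 °C with titrated compound; concentration-effect curves were classified by fit quality and response size.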
DT40 TDP1 CPT: DT40-hTDP1 cell growth loss with CPT. chicken DT40 Tdp1-/-;hTDP1 cells + 20 nM CPT, ATP luminescence, 48 h. Potency, µM (doses to about 46.2 µM), for the others: at the highest dose activity change, negative = growth inhibition, usual class: inhibitors. 420,000 tested, 12% active. AID 686979; further: potency means the concentration at half of the fitted maximal effect; nearly all actives have a fitted effect of over 55% in size
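Chicken DT40 Tdp1-/- cells complemented with human TDP1, 400 cells/well, exposed to compounds plus 20 nM camptothecin for at least 48 h at 37 C; viability read as ATP content by CellTiter-Glo luminescence.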
HT1080NT lethal: kills 2HG-producing HT-1080-NT fibrosarcoma cells. HT-1080-NT fibrosarcoma viability, CellTiter-Glo ATP luminescence, 48 h. Potency, µM (series often up to 46.1 µM), for the others: at the highest dose activity, negative = less viability, hits mostly cytotoxic. 360,000 tested, 1.6% active;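 further: NT is the 2HG producing partner of a matched IDH1 knockdown line; potency means the concentration at half of the fitted maximal effect; 0% = DMSO-treated cells and -100% = media-only wells without cells; nearly all actives have a fitted effect of over 55% in size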
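Fibrosarcoma NT cells, 750 per well in 5% FBS RPMI, were exposed to compound for 48 hours. Viability: CellTiter-Glo luminescence.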
IL1B secr inh: inhibitors of inflammasome signaling (IL-1 beta secretion). 360,000 tested, 4.7% active. AID 743279. THP-1 LPS/ATP IL-1B secretion, AlphaLISA, 16 h; active compounds read low. activity change, % at 57.5 µM; in the data active means activity change below about -50%; inconclusive means mostly about -30% to -49%
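Secreted IL-1B measured by AlphaLISA bead assay after 16 h compound exposure of THP-1 cells; compounds (final up to 57.5 uM) added 1 h before LPS (250 ng/mL) and ATP (1.25 mM) stimulation; lower signal means less secretion.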
An asterisk follows results filed as active. Unless noted, the call rests on the fitted dose curve; in most records, active means well fitted curve in the direction sought with a large enough effect; inconclusive means small, poorly fitted or top-dose-only effect, or another doubt; inactive means no such curve, though single readings can be large; an effect the other way counts as inactive or inconclusive. Unless noted, on the % scale 0 is the no-effect control and ±100 the full control effect.

COc1cccc(C2CC(c3cccs3)=NN2C(=O)CSc2nc3ccccc3o2)c1OC (stereo not drawn) was read as DT40 TDP1 no CPT 23µM*, HT1080 IDH1KD tx 1%, DT40 TDP1 CPT 26µM*, HT1080NT lethal 12% and IL1B secr inh -5.
For C[C@@H](C(=O)NCC1CC1)[C@@H]1C[C@@]1(C)[C@@H](NC(=O)OCc1ccccc1)c1ccccc1 the results were DT40 TDP1 no CPT 15µM*, HT1080 IDH1KD tx 1%, DT40 TDP1 CPT inconclusive, HT1080NT lethal -2% and IL1B secr inh -1.
`CCn1c(COc2ccc3c(c2)OCO3)nnc1SCC(=O)c1ccc(Cl)cc1` gave DT40 TDP1 no CPT -14%, HT1080 IDH1KD tx -5%, DT40 TDP1 CPT inconclusive, HT1080NT lethal -6% and IL1B secr inh -20.
Screening Cc1ccc(CCNC(=O)Cn2ncc3c([nH]c4ccc(C)cc43)c2=O)cc1 returned DT40 TDP1 no CPT -10% and DT40 TDP1 CPT -10%.
COc1cc(OC)cc(-n2c(=O)c3ccccc3n(CC(=O)NCCc3ccc(OC)c(OC)c3)c2=O)c1 was read as DT40 TDP1 no CPT -27% and DT40 TDP1 CPT -12%.
O=C(Nc1ccc(S(=O)(=O)Nc2ccccn2)cc1)C(F)(F)F was read as DT40 TDP1 no CPT -13%, HT1080 IDH1KD tx 10%, DT40 TDP1 CPT 2%, HT1080NT lethal 11% and IL1B secr inh 14.
C1CN(CC23CC4CC(CC(C4)C2)C3)CCO1 was read as DT40 TDP1 no CPT 16µM*, HT1080 IDH1KD tx -5%, DT40 TDP1 CPT -21%, HT1080NT lethal 3% and IL1B secr inh -1.
CCOc1ccc(S(=O)(=O)Nc2ccc3oc(C)c(C(=O)OCCOC)c3c2)cc1 was read as DT40 TDP1 no CPT 1.5µM* and DT40 TDP1 CPT 1.8µM*.
Cc1ccccc1NC(=O)c1sc2nc(-c3cc4ccccc4oc3=O)[nH]c(=O)c2c1C was read as DT40 TDP1 no CPT inconclusive and DT40 TDP1 CPT 8.2µM*.
COc1ccc(C2=C(CC(=O)O)C(=O)CC2)cc1 was read as DT40 TDP1 no CPT -3%, HT1080 IDH1KD tx 18%, DT40 TDP1 CPT 3%, HT1080NT lethal 22% and IL1B secr inh 14.
For O=C(NC1CCCCC1)C(c1ccc(F)cc1)N(Cc1ccco1)C(=O)Cn1nnc2ccccc21 (stereo not drawn) the results were DT40 TDP1 no CPT -16%, HT1080 IDH1KD tx -28%, DT40 TDP1 CPT -23%, HT1080NT lethal -17% and IL1B secr inh 9.
`CCOC(=O)C(C)Sc1nc2c(cnn2-c2ccc(F)cc2)c(=O)[nH]1` (stereo not drawn) gave DT40 TDP1 no CPT inconclusive, HT1080 IDH1KD tx -7%, DT40 TDP1 CPT 21µM*, HT1080NT lethal -10% and IL1B secr inh 75.
`CCC(C)(C)n1nnnc1CN1CCN(c2nc3cc(OC)ccc3cc2C#N)CC1` gave DT40 TDP1 no CPT 23µM*, HT1080 IDH1KD tx -16%, DT40 TDP1 CPT inconclusive, HT1080NT lethal -13% and IL1B secr inh -56*.
For O=C(CN1CCN(c2ccccn2)CC1)Nc1cccc(S(=O)(=O)N2CCCC2)c1 the results were DT40 TDP1 no CPT 16µM*, HT1080 IDH1KD tx -7%, DT40 TDP1 CPT inconclusive, HT1080NT lethal -3% and IL1B secr inh 2.
For CN(Cc1ccccc1)Cc1ccccc1 the results were DT40 TDP1 no CPT -14% and DT40 TDP1 CPT 19%.
Screening COC(=O)C(C)n1cnc2c(nnn2-c2ccccc2)c1=O (stereo not drawn) returned DT40 TDP1 no CPT -2%, HT1080 IDH1KD tx 14%, DT40 TDP1 CPT -25%, HT1080NT lethal 0% and IL1B secr inh -3.
For COc1cccc(/C=N/NC(=O)CNC(=O)c2cccs2)c1O the results were DT40 TDP1 no CPT 9.2µM*, HT1080 IDH1KD tx inconclusive, DT40 TDP1 CPT 5.8µM*, HT1080NT lethal inconclusive and IL1B secr inh 112.
For CCc1ccc2nc(N(CCCN(C)C)C(=O)c3ccc(S(=O)(=O)N4CCc5ccccc5C4)cc3)sc2c1 the results were DT40 TDP1 no CPT 5.2µM*, HT1080 IDH1KD tx 13µM*, DT40 TDP1 CPT 5.2µM*, HT1080NT lethal inconclusive and IL1B secr inh -84*.
`CC1N(O)C(C)(C)C(c2ccccc2)=[N+]1[O-]` (stereo not drawn) gave DT40 TDP1 no CPT -11%, HT1080 IDH1KD tx 1%, DT40 TDP1 CPT -16%, HT1080NT lethal 4% and IL1B secr inh 8.
For Cc1ccc(NC2=C/C(=N/S(=O)(=O)c3cccs3)c3ccccc3C2=O)cc1 the results were DT40 TDP1 no CPT 3.3µM*, HT1080 IDH1KD tx 4.1µM*, DT40 TDP1 CPT 1.8µM*, HT1080NT lethal 2.9µM* and IL1B secr inh -89*.
`CN1CCN(c2ccc(NC(=S)NC(=O)/C=C/c3ccco3)cc2)CC1` gave DT40 TDP1 no CPT 21µM*, HT1080 IDH1KD tx inconclusive, DT40 TDP1 CPT inconclusive, HT1080NT lethal inconclusive and IL1B secr inh -96*.
Screening Cc1[nH]nc(N)c1-c1ccccc1 returned DT40 TDP1 no CPT -9%, HT1080 IDH1KD tx -2%, DT40 TDP1 CPT -5%, HT1080NT lethal -6% and IL1B secr inh inconclusive.
Screening COc1ccc(S(=O)(=O)NC(=O)C2(C)CCN2C(=O)C2CCCCC2)cc1OC (stereo not drawn) returned DT40 TDP1 no CPT -1%, HT1080 IDH1KD tx 12%, DT40 TDP1 CPT inconclusive, HT1080NT lethal 20% and IL1B secr inh 15.
COc1ccc(Cl)cc1NC(=O)CSc1nnc(C)n2c1cc1sccc12 was read as DT40 TDP1 no CPT -14% and DT40 TDP1 CPT 0%.
For N#Cc1ccccc1OCC(=O)Nc1cc(S(=O)(=O)N2CCCCC2)ccc1N1CCOCC1 the results were DT40 TDP1 no CPT inconclusive, HT1080 IDH1KD tx -7%, DT40 TDP1 CPT inconclusive, HT1080NT lethal -2% and IL1B secr inh 1.
`CSc1nc(C)c2cc(C)oc2n1` gave DT40 TDP1 no CPT -17%, HT1080 IDH1KD tx 16%, DT40 TDP1 CPT 0%, HT1080NT lethal 10% and IL1B secr inh 0.
Screening CCOc1ccc(C)cc1S(=O)(=O)n1cnc2ccccc21 returned DT40 TDP1 no CPT 4.1µM*, HT1080 IDH1KD tx 13µM*, DT40 TDP1 CPT 5.2µM*, HT1080NT lethal 9.2µM* and IL1B secr inh 0.
Screening CC(C)NC(=O)N1CCCC2(CCN(C(=O)c3ccco3)CC2)C1 returned DT40 TDP1 no CPT -5% and DT40 TDP1 CPT 0%.
`CC(=O)Nc1ccc(NC2=C(Cl)C(=O)c3ccccc3C2=O)cc1` gave DT40 TDP1 no CPT inconclusive, HT1080 IDH1KD tx 2.9µM*, DT40 TDP1 CPT inconclusive, HT1080NT lethal 4.6µM* and IL1B secr inh -98*.
O=[N+]([O-])c1ccc2nc(CO)[nH]c2c1 was read as DT40 TDP1 no CPT 0.5µM* and DT40 TDP1 CPT inconclusive.
Cc1cccc(CNC(=O)CCCN2C(=O)COc3ccc(C)cc32)c1 was read as DT40 TDP1 no CPT inconclusive and DT40 TDP1 CPT 15µM*.
O=C(CCc1ccccc1)Nc1ccccc1F was read as DT40 TDP1 no CPT -12%, HT1080 IDH1KD tx -6%, DT40 TDP1 CPT 3%, HT1080NT lethal -6% and IL1B secr inh -21.
Screening CCCCCn1nc(C(=O)OCC(=O)c2c(N)n(C)c(=O)n(C)c2=O)c2ccccc2c1=O returned DT40 TDP1 no CPT 21µM*, HT1080 IDH1KD tx 0%, DT40 TDP1 CPT inconclusive, HT1080NT lethal 1% and IL1B secr inh -53*.
